# Reference: PubChem BioAssay (NCATS)
# “And” between values parts separate entries of the source, which are not always exact repeats. Identical values can stand only once. Records with an inconclusive call do not appear. The source made the active and inactive calls. Unless noted, calls come from the whole dose curve; as a rule, active = well fitted curve in either direction with a large enough effect (not every such curve was filed as active); inconclusive = small, poorly fitted or top-dose-only effect, or another doubt; inactive = flat fitted curve, though single readings scatter.
# Key:
# [1] = AP1 Signaling Pathway (AID 357); conditions: ME-180 AP-1-bla reporter, EGF-induced, beta-lactamase ratio, 5 h;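 note: ME-180 reporter cells stimulated with EGF at its EC50 level; % is set by controls: 0 for no effect and ±100 for the full control effect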
# Method in brief: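 Titration-series screen for positive or negative modulators of EC50 EGF-induced signaling in ME-180 cells carrying an AP-1-driven beta-lactamase reporter. After 5 hours at 37 degrees Celsius, CCF4 460nm/530nm emission ratio gave %Activity; AC50 values derived.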
# [2] = NFAT Signaling Pathway (AID 444); conditions: Jurkat NFAT-bla M1, carbachol, beta-lactamase ratio, 5 h;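 note: carbachol stimulus at about its EC50 of 1 µM final; % is set by controls: 0 for no effect and ±100 for the full control effect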
# Method in brief: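 Jurkat cells carrying an NFAT-driven β-lactamase reporter and co-transfected muscarinic M1 receptor were treated with compound plus carbachol (1 uM final, an EC50 level) for 5 h at 37 °C. CCF4 loading followed for 1 h at RT; 460/530 nm ratio gave %activity.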
# [3] = Stat Signaling Pathway (AID 446); conditions: ME-180 SIE beta-lactamase reporter, IL-6 stimulated, 5 h;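 note: ME-180 cervical cancer cells given 40 pM IL-6 alongside compound; SIE-controlled beta-lactamase reporter measured as 460/530 nm FRET emission ratio; % is set by controls: 0 for no effect and ±100 for the full control effect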
# Method in brief: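 Reporter line: ME-180 cervical carcinoma, SIE-beta-lactamase. Treatment: compound with 40 pM IL-6, 5 hrs, 37 C, in low-serum OPTI-MEM with 10 mM HEPES pH 7.3. Detection: 460/530 nm fluorescence.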
# [4] = target: Glucocorticoid receptor (Homo sapiens) (UniProt P04150); assay: GR-EFC Redistribution (AID 451; calls by dose curve; note: potency is the fitted concentration of half-maximal effect); conditions: CHO-K1 GR-EFC translocation, beta-gal luminescence, 2 h
# Method in brief: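 CHO-K1 cells stably expressing nuclear-localized β-gal enzyme acceptor and GR fused C-terminally to the enzyme donor fragment; ligand-driven nuclear translocation restores β-gal by complementation. Compounds titrated up to 46 uM final, 2 h at 37 °C; luminescence read.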
# [5] = target: Mitogen-activated protein kinase 10 (Mus musculus) (UniProt Q61831); assay: JNK3 AlphaScreen Assay (AID 530);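 note: kinase came from lysate of stimulated human HepG2 cells; signal reports phosphorylation of biotinylated GST-cJun 1-79 at Ser73 with 10 µM ATP; % is set by controls: 0 for no effect and ±100 for the full control effect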
# Method in brief: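 JNK3 came from HepG2 lysates pre-activated with IL-1beta and TNF-alpha and phosphorylated biotinylated GST-cJun (1-79) at 10 uM ATP, pH 7.6, room temperature. Compounds were titrated. AlphaScreen signal used anti-phospho-cJun (Ser73) antibody.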
# [6] = target: 3',5'-cyclic-AMP phosphodiesterase 4B (Homo sapiens) (UniProt Q07343); assay: qHTS Assay for Inhibitors of PDE-IV (AID 607; active = well fitted activation curve with a large enough effect in the main read-out, with a control signal flat, not every such curve was filed as active; note: % of control where 0% means no effect)
# Method in brief: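 Cell-based read-out of cAMP via a modified cyclic nucleotide-gated channel and membrane potential dye (535/590 nm) in HEK293 cells expressing PDE4 endogenously. Compounds tested up to 22.9 uM final; 100 uM RO 20-1724 reference.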
# [7] = qHTS Assay for Lipid Storage Modulators (AID 1519; calls by dose curve); conditions: Drosophila S3 cells, BODIPY lipid droplet/cell ratio, laser cytometry, cells loaded with oleic acid
# Method in brief: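 Cells seeded at 5,000 per well were treated with compounds over a concentration series and loaded with oleic acid (400 uM, as added). Lipid droplet fluorescence (488 nm excitation, 500-530 nm channel) was read by laser-scanning cytometry and normalized to 20 uM Triacsin C.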
# [8] = target: Cytochrome P450 1A2 (Homo sapiens) (UniProt P05177); assay: p450-cyp1a2 (AID 410; calls by dose curve;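 note: -100% = full effect of reference inhibitor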)
# Method in brief: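 Human CYP1A2 (20nM) demethylated Luciferin-ME at its Km (100uM) in 100mM KPO4. After 10 min compound preincubation, NADPH regeneration ran the reaction 60 min at room temperature. Luciferin was read by luminescence, normalized to 57 uM furafylline.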
# [9] = target: Guanine nucleotide-binding protein G(i) subunit alpha-1 (Homo sapiens) (UniProt P63096); assay: qHTS Assay for Inhibitors of RGS12 GoLoco Motif Activity (Green Fluorophore) (AID 879; active = well fitted curve in the direction sought with a large enough effect; an effect the other way counts as inactive or inconclusive;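 note: 0% = labeled peptide with Gαi1 and full inhibition = labeled peptide alone without protein; negative values mean loss of peptide binding seen as reduced polarization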)
# Method in brief: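 Fluorescence polarization assay: 50 nM Gαi1 with 10 nM FITC-labeled RGS12 GoLoco peptide in 10 mM Tris pH 7.5, 150 mM NaCl, 0.1 mM GDP, 0.05% NP40, 10 min at room temperature with compound.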
# [10] = target: Pyruvate kinase (Leishmania mexicana) (UniProt Q27686); assay: qHTS Validation Assay for Inhibitors of Leishmania Mexicana Pyruvate Kinase (AID 945; active = well fitted curve in the direction sought with a large enough effect; an effect the other way counts as inactive or inconclusive;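 note: 0% = DMSO only neutral control wells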)
# Method in brief: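 The enzyme is a highly purified E451W mutant of LmPYK used at 0.2 nM. It converts 0.5 mM PEP and 0.1 mM ADP over 1 h at room temperature; product ATP is quantified by luciferase luminescence relative to DMSO controls.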
# [11] = target: Pyruvate kinase PKM (Homo sapiens) (UniProt P14618); assay: qHTS Assay for Activators of Human Muscle Pyruvate Kinase (AID 954; active = well fitted curve in the direction sought with a large enough effect, not every such curve was filed as active;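 note: 0% = uninhibited enzyme and -100% = no enzyme or full thiadiazolimine inhibition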)
# Method in brief: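 Human PKM2 activity is measured as ATP generation, detected by luciferase-coupled luminescence. The enzyme (0.1 nM) acts on 0.5 mM PEP and 0.1 mM ADP for 1 h at ambient temperature; data are normalized to uninhibited and full-inhibition wells.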
# [12] = target: Ubiquitin carboxyl-terminal hydrolase 1 (Homo sapiens) (UniProt O94782); assay: Inhibitors of USP1/UAF1: Pilot qHTS (AID 504865; active = well fitted curve in the direction sought with a large enough effect; an effect the other way counts as inactive or inconclusive;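 note: rhodamine fluorescence freed from ubiquitin-rhodamine substrate followed over time; top concentration of the series differs between compounds; % is set by controls: 0 for no effect and ±100 for the full control effect; nearly all actives have a fitted effect of over 35% in size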)
# Method in brief: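 Kinetic fluorescence assay: 1nM USP1/UAF1, 15 min compound preincubation, then 150nM Ub-Rho; 480/540 nm.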
# [13] = target: Glucocorticoid receptor (Homo sapiens) (UniProt P04150); assay: GR-GFP Redistribution (AID 450;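 active = compounds whose dose series gives a full or clear partial fitted curve of increased nuclear translocation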; note: potency is the fitted concentration of half-maximal effect); conditions: U2OS GR-GFP nuclear translocation, laser cytometry, 2 h
# [14] = target: ATP-dependent 6-phosphofructokinase (Trypanosoma brucei brucei) (UniProt O15648); assay: qHTS Assay to Find Inhibitors of T. brucei phosphofructokinase: hit validation (AID 492961; active = well fitted curve in the direction sought with a large enough effect; an effect the other way counts as inactive or inconclusive)
# Method in brief: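 Reaction: 0.1 M triethanolamine pH 8.0, 5 mM MgCl2, F6P 0.5 mM, ATP 0.1 mM, PFK 1.25 nM, 45 min RT. Read-out: ADP-Glo luminescence. Analysis: concentration-response fits, classed by r2 and efficacy.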
# [15] = target: Luciferin 4-monooxygenase (Photinus pyralis) (UniProt P08659); assay: Biochemical firefly luciferase enzyme assay for NPC (AID 624030; active = well fitted curve in the direction sought with a large enough effect; an effect the other way counts as inactive or inconclusive;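 note: purified P. pyralis luciferase at 10 nM with luciferin and ATP substrate; 0% = DMSO and -100% = full luciferase inhibition by PTC124 control; nearly all actives have a fitted effect of over 70% in size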)
# Method in brief: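 Counter-screen for direct inhibition of the luciferase enzyme by approved-drug library compounds, run at 10 nM enzyme in 50 mM Tris acetate (final). Luminescence was read within 5 min of enzyme-buffer addition and normalized to PTC124 versus DMSO (0%).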
# [16] = qHTS profiling for inhibitors of Plasmodium falciparum proliferation (AID 504749; active = well fitted curve in the direction sought with a large enough effect; an effect the other way counts as inactive or inconclusive;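 note: 0% = DMSO vehicle and full inhibition = artemisinin control; nearly all actives have a fitted effect of over 60% in size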); conditions: P. falciparum in erythrocytes, SYBR Green DNA, 72 h, at 28.7 µM (top of the series)
# Method in brief: (§1)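 P. falciparum-infected erythrocytes (0.3% parasitemia, 2.5% hematocrit final) were exposed to compounds for 72 h at 37 C in 5% CO2, then lysed with SYBR Green buffer overnight at room temperature; parasite DNA fluorescence was normalized to artemisinin and DMSO controls.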
# [17] = test system: AS120; assay: as above; conditions: P. falciparum in erythrocytes, SYBR Green DNA, 72 h; series mostly up to 28.7 µM
# Method in brief: as §1
# [18] = test system: CP238; assay: as above; conditions: P. falciparum in erythrocytes, SYBR Green DNA, 72 h; series mostly up to 12.8 µM
# Method in brief: as §1
# [19] = test system: CP265; assay: as above; conditions: P. falciparum in erythrocytes, SYBR Green DNA, 72 h; series mostly up to 12.8 µM
# Method in brief: as §1
# [20] = test system: FAB9; assay: as above; conditions: P. falciparum in erythrocytes, SYBR Green DNA, 72 h; series mostly up to 12.8 µM
# Method in brief: as §1
# [21] = at 7.69 µM (top of the series) unless noted
# [22] = measured here: cell count channel max response
# [23] = measured here: lipid channel max response
# Chain of Cytochrome P450 1A2 (Homo sapiens) (P05177 whole entry, looked up): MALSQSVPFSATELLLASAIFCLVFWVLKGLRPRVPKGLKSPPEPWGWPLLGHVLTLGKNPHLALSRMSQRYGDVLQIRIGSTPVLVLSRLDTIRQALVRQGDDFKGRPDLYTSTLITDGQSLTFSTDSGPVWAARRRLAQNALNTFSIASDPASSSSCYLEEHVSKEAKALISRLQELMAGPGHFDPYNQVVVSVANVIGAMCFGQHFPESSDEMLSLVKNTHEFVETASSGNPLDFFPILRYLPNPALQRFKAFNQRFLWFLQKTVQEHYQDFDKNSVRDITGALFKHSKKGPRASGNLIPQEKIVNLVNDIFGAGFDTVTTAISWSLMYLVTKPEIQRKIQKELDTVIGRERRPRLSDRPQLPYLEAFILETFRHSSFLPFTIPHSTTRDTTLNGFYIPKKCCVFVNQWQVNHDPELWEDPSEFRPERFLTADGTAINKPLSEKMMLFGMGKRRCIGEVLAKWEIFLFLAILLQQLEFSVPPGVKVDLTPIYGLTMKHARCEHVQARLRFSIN
# Chain of Luciferin 4-monooxygenase (Photinus pyralis) (P08659 whole entry, looked up): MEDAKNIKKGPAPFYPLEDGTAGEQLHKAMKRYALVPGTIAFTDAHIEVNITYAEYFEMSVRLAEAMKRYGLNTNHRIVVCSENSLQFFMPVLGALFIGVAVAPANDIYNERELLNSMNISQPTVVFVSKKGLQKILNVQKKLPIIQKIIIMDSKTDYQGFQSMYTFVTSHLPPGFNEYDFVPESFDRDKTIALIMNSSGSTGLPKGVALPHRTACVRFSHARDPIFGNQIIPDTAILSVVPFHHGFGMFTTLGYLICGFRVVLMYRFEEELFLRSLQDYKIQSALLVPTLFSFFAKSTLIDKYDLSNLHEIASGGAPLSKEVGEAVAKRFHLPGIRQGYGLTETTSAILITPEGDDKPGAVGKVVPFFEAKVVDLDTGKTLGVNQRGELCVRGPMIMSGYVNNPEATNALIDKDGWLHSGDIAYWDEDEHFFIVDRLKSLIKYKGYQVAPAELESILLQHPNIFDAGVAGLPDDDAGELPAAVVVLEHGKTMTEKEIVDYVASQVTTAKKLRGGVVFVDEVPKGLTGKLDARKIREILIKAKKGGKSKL
# Chain of Ubiquitin carboxyl-terminal hydrolase 1 (Homo sapiens) (O94782 whole entry, looked up): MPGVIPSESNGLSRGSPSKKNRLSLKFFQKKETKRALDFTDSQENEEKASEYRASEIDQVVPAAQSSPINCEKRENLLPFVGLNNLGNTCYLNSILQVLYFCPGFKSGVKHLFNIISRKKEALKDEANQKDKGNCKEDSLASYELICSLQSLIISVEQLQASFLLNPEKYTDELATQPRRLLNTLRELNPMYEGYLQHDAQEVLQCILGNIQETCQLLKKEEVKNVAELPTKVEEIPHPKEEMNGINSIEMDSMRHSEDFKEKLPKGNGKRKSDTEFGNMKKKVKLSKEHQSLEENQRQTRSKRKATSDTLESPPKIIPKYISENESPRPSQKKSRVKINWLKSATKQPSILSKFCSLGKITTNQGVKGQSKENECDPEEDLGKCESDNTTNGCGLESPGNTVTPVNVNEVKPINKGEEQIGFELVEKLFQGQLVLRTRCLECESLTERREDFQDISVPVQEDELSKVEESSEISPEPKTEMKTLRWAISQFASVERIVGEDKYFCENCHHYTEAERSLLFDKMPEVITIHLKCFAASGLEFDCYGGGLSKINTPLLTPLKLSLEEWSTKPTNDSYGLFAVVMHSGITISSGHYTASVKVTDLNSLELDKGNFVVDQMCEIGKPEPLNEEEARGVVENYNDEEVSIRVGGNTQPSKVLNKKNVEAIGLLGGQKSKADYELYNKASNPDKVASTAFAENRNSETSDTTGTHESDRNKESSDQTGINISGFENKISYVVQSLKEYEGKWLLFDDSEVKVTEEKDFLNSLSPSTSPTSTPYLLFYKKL
# Chain of Guanine nucleotide-binding protein G(i) subunit alpha-1 (Homo sapiens) (P63096 whole entry, looked up): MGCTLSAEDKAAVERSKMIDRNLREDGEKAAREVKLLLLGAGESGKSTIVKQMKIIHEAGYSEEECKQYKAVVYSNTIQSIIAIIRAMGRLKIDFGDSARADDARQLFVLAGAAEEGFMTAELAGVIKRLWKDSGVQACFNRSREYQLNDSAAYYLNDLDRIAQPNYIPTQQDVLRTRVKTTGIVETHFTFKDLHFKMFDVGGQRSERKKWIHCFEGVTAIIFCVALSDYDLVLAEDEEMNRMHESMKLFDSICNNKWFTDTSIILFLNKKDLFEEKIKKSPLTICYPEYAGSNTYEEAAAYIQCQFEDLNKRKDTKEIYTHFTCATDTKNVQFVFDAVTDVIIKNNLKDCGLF
# Chain of Pyruvate kinase (Leishmania mexicana) (Q27686 2-499 E452W): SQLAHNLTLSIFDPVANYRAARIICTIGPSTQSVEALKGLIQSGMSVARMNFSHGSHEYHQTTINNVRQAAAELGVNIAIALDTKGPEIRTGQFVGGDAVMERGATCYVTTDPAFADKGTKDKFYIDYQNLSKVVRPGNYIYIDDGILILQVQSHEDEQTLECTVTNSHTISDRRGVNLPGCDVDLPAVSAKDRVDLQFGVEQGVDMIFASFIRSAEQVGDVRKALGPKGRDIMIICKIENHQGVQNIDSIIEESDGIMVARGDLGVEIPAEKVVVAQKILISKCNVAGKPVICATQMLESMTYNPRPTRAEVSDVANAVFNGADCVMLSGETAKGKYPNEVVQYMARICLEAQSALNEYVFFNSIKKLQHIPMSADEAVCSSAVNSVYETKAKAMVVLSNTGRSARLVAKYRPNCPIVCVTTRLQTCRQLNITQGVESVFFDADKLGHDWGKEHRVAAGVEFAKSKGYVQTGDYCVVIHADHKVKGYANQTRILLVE
# Chain of Pyruvate kinase PKM (Homo sapiens) (P14618 whole entry, looked up): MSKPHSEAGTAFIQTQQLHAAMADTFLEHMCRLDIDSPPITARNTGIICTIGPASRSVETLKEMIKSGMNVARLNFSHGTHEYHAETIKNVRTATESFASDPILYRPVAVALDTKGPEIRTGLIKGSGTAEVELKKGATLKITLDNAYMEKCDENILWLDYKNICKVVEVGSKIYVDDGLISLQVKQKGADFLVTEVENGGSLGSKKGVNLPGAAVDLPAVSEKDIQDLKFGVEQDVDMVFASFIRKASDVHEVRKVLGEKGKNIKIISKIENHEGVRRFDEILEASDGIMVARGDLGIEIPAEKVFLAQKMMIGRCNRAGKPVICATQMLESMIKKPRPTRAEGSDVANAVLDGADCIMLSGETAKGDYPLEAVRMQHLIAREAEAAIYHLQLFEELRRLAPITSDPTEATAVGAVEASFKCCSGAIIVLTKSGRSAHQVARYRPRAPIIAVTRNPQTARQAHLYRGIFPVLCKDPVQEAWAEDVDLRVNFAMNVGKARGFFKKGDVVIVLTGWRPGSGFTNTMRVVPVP
# Chain of Glucocorticoid receptor (Homo sapiens) (P04150 whole entry, looked up, the tested form may be a part): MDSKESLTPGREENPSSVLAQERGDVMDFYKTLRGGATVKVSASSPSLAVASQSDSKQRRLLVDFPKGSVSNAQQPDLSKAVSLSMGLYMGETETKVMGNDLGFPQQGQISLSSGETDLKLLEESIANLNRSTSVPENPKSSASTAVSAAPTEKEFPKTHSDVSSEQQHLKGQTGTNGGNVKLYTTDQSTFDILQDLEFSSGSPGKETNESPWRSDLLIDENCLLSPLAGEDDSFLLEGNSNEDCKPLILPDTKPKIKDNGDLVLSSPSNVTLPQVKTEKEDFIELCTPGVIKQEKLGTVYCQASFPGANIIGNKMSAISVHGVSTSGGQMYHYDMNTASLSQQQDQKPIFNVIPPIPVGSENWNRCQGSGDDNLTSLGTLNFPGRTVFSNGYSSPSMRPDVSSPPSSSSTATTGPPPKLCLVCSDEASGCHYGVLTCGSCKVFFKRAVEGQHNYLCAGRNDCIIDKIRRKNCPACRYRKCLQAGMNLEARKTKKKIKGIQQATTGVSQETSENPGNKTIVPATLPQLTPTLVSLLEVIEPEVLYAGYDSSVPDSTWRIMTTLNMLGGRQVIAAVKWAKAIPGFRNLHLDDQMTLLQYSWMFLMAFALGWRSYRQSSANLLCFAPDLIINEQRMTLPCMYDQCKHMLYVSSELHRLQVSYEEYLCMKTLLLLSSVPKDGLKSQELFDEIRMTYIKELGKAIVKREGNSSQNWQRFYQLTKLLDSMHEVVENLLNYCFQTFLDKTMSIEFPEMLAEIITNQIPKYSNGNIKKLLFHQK
# Chain of 3',5'-cyclic-AMP phosphodiesterase 4B (Homo sapiens) (Q07343 whole entry, looked up): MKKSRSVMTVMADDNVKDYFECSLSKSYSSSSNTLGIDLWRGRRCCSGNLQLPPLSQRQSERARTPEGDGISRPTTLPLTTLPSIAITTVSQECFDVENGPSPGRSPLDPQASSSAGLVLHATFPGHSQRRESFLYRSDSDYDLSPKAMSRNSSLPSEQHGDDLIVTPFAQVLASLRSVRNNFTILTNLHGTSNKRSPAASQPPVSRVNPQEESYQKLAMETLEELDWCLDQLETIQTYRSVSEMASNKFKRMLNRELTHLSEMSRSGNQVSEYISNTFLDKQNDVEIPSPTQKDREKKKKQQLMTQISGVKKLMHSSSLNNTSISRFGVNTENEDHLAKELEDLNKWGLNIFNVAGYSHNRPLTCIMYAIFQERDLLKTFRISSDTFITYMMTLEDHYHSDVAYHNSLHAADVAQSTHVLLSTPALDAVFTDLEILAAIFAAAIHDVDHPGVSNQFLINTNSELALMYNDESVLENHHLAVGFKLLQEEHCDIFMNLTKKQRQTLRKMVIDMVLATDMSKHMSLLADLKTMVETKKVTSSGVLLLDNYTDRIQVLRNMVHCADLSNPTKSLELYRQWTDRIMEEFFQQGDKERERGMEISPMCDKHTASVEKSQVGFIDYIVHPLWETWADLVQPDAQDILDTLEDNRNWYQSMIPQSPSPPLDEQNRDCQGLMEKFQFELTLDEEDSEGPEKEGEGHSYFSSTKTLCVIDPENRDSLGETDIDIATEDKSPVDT
compound,measurement,setting,value
O=C(Nc1ccccc1)N1CCCC2(CCNCC2)C1,"activity change, negative = inhibition",[1]; [21],-6.92% (inactive)
same,"activity change, negative = inhibition",[2]; [21],6.49% (inactive)
same,"activity, negative = inhibition",[3]; [21],4.83% (inactive)
same,Potency,[4],> 46 µM (inactive)
same,Potency,[5],inactive
same,Potency,[6],inactive
same,"activity change, negative = inhibition",[7]; at 57.5 µM (top of the series),3.78% (inactive)
same,max response,[7]; [22],18%
same,max response,[7]; [23],25%
C[C@@](N)(Cc1ccc(O)c(O)c1)C(=O)O,"activity change, negative = inhibition",[1]; at 17.2 µM (top of the series),0.401% (inactive)
same,"activity change, negative = inhibition",[1]; at 38 µM (top of the series),5.17% (inactive) and -4.03% (inactive)
same,Potency,[8],inactive
same,"activity change, negative = inhibition",[2]; at 17.2 µM (top of the series),-8.05% (inactive)
same,"activity change, negative = inhibition",[2]; at 38 µM (top of the series),7.56% (inactive) and -10% (inactive)
same,"activity, negative = inhibition",[3]; at 17.2 µM (top of the series),0.151% (inactive)
same,"activity, negative = inhibition",[3]; at 38 µM (top of the series),-17.9% (inactive) and -0.208% (inactive)
same,Potency,[5],inactive
same,Potency,[6],inactive
same,Potency,[9],inactive
same,outcome,[10],inactive
same,outcome,[11],inactive
same,"activity change, negative = inhibition",[7]; at 25.7 µM (top of the series),-1.42% (inactive)
same,max response,[7]; [22],6.8%
same,max response,[7]; [23],-7.65%
same,Potency,[12],inactive
CO[C@]1(NC(=O)CSCC#N)C(=O)N2C(C(=O)O)=C(CSc3nnnn3C)CS[C@H]21,"activity change, negative = inhibition",[1]; at 17.2 µM (top of the series),6.3% (inactive)
same,"activity change, negative = inhibition",[1]; at 38 µM (top of the series),6.07% (inactive)
same,Potency,[8],inactive
same,"activity change, negative = inhibition",[2]; at 17.2 µM (top of the series),-17.5% (inactive)
same,"activity change, negative = inhibition",[2]; at 38 µM (top of the series),-10.8% (inactive)
same,"activity, negative = inhibition",[3]; at 17.2 µM (top of the series),-13.5% (inactive)
same,"activity, negative = inhibition",[3]; at 38 µM (top of the series),0.96% (inactive)
same,Potency,[13],> 46 µM (inactive) and > 20.6 µM (inactive)
same,Potency,[4],> 46 µM (inactive) and > 20.6 µM (inactive)
same,Potency,[5],inactive
same,Potency,[6],inactive
same,Potency,[9],inactive
same,outcome,[10],inactive
same,outcome,[11],inactive
same,"activity change, negative = inhibition",[7]; at 25.7 µM (top of the series),-1.05% (inactive)
same,max response,[7]; [22],-7.44%
same,max response,[7]; [23],-5.83%
same,outcome,[14],inactive
same,Potency,[12],inactive
same,outcome,[15],inactive
same,"activity, negative = inhibition",[16]; parasite line A,11.9% (inactive)
same,"activity, negative = inhibition",[16]; parasite line B,2.32% (inactive)
same,Potency,[17],inactive
same,Potency,[18],inactive
same,Potency,[19],inactive
same,Potency,[20],inactive
O=C(c1cc(C(F)(F)F)cc(C(F)(F)F)c1)N1CCC2(CCCN(c3ccncc3)C2)CC1,"activity, negative = inhibition",[3]; [21],16.9% (inactive)
same,Potency,[4],> 46 µM (inactive)
same,Potency,[5],inactive
same,Potency,[6],inactive
same,"activity change, negative = inhibition",[7]; at 57.5 µM (top of the series),5.04% (inactive)
same,max response,[7]; [22],8.86%
same,max response,[7]; [23],16%
CCn1cc(C(=O)O)c(=O)c2cc(F)c(N3CCN[C@@H](C)C3)c(F)c21,"activity change, negative = inhibition",[1]; at 17.2 µM (top of the series),-0.628% (inactive)
same,"activity change, negative = inhibition",[1]; at 38 µM (top of the series),12.1% (inactive)
same,Potency,[8],inactive
same,"activity change, negative = inhibition",[2]; at 17.2 µM (top of the series),-8.67% (inactive)
same,"activity change, negative = inhibition",[2]; at 38 µM (top of the series),-2.78% (inactive)
same,"activity, negative = inhibition",[3]; at 17.2 µM (top of the series),9.73% (inactive)
same,"activity, negative = inhibition",[3]; at 38 µM (top of the series),26.7% (inactive)
same,Potency,[13],> 46 µM (inactive) and > 20.6 µM (inactive)
same,Potency,[4],> 46 µM (inactive) and > 20.6 µM (inactive)
same,Potency,[5],inactive
same,Potency,[6],inactive
same,Potency,[9],inactive
same,outcome,[10],inactive
same,outcome,[11],inactive
same,"activity change, negative = inhibition",[7]; at 25.7 µM (top of the series),-0.691% (inactive)
same,max response,[7]; [22],-2.23%
same,max response,[7]; [23],-3.89%
same,outcome,[14],inactive
same,Potency,[12],inactive
same,outcome,[15],inactive
same,"activity, negative = inhibition",[16]; parasite line A,5.09% (inactive)
same,"activity, negative = inhibition",[16]; parasite line B,0.537% (inactive)
same,Potency,[17],inactive
same,Potency,[18],inactive
same,Potency,[19],inactive
same,Potency,[20],inactive
